STK33 kin inh: blocks human STK33 kinase activity | Q9BYT3 | ADP-Glo luminescence, MBP substrate | inhibition, % at 12.5 µM | hit rate 0.44% among 27,000; in the data active = inhibition above about 20%; inconclusive = no clear call, values can overlap the other calls
Target sequence (Q9BYT3 whole entry, looked up): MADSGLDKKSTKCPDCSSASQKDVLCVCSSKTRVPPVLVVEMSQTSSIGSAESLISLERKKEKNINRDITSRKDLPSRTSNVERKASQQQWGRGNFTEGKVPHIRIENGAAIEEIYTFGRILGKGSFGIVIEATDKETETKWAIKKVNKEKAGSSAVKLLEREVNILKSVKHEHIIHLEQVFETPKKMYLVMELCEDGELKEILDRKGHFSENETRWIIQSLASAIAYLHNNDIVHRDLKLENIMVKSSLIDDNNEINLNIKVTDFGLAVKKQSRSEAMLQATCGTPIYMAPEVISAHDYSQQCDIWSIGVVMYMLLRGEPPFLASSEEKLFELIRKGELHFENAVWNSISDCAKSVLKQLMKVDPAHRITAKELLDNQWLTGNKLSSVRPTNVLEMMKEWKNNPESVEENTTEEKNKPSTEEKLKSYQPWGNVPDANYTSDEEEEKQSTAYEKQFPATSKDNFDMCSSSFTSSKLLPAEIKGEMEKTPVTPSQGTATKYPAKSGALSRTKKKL
ID4 binder: binds human ID4 protein on microarray; P47928; small molecule microarray, Flag-ID4 binding, fluorescence F/B; calls only; hit rate 1.2% among 31,000; call rule not given here;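 note: a binder raises fluorescence above local background on the spot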
p53 PUMA act: mutant p53 pathway reactivation; hit rate 1.5% among 28,000; activation, % at 9.98 µM; SW480 PUMA-promoter luciferase; AID 624151; in the data active = activation above about 52%; inconclusive = no clear call, values can overlap the other calls
Numbers stand for hits; 0 = inactive; ? = inconclusive; - = no result shown; + = active, no number. Hits are enriched below; roughly 2% of the tested compounds scored in any of these assays.

SMILES	STK33 kin inh	ID4 binder	p53 PUMA act
CCn1c(SCC(=O)Nc2cccc(Cl)c2)nnc1-c1ccc(Cl)cc1Cl	0	0	0
COc1ccc(-c2nc3ccccc3s2)cc1NC(=O)COc1ccc(Br)cc1	0	0	79
O=C1c2ccccc2C(=O)N1Cc1cc(NS(=O)(=O)c2ccccc2)ccc1Cl	0	0	0
O=C(CCSc1ccc([N+](=O)[O-])cc1)Nc1cccc2cccnc12	0	0	0
CCN(CC)C(=O)c1cc(-c2ccc(Cl)c(Cl)c2)on1	-	0	72
C=CCN1C(=O)[C@]2(O[C@H](CCO)[C@@H]([Si](C)(C)c3ccc(OC)cc3)[C@@H]2C)c2cc(NC(C)=O)ccc21	0	-	-
FC(F)(F)Oc1ccc(Nc2n[nH]c(=S)s2)cc1	-	0	75
CCC(C)C1NC(=O)C(CC(C)C)NC(=O)C(CC(=O)O)NC(=O)C(C(C)C)NC(=O)C(CC(C)C)NC(=O)C(CC(C)C)NC(=O)C(CCC(N)=O)NC(=O)CC(CCCCCCCCCC(C)C)OC1=O (configuration not stated)	0	-	0
C[C@]1(O)CC[C@@H]2C(C(=O)O)=CO[C@@H](O[C@@H]3O[C@H](COC(=O)/C=C/c4ccc(O)c(O)c4)[C@@H](O)[C@H](O)[C@H]3O)[C@@H]21	0	-	0
CCOc1cc(/C=C2/SC(=N)N(c3nccs3)C2=O)ccc1OCCN1CCOCC1	0	-	-
OCCCn1c(-c2ccccc2)cn2c3ccccc3nc12	0	0	0
COC(=O)c1sc2ncn(CC(=O)Nc3cccc(Cl)c3C)c(=O)c2c1C	0	0	0
CNC[C@@H]1Oc2c(NC(=O)c3ccc(-c4nccs4)cc3)cccc2C(=O)N([C@H](C)CO)C[C@H]1C	-	+	0
CCOc1ccc2nc(NS(=O)(=O)c3ccc(C)c([N+](=O)[O-])c3)sc2c1	0	0	0
CO[C@@H]1C=C[C@@]23c4cc5c(cc4CN(CC2O)[C@H]3C1)OCO5 (some centres not stated)	0	0	-
Cc1sc2ncn(CC(=O)NCc3ccco3)c(=O)c2c1-c1ccc(Cl)cc1	0	0	0
COc1ccc(NC(=O)CN(c2ccc(OC)c(Cl)c2)S(C)(=O)=O)cc1Cl	0	0	0
O=c1[nH]c2ccccc2c(=O)n1CCCO	0	0	0
Cc1cccnc1NC(=S)Nc1ccc(S(N)(=O)=O)cc1	?	0	66
COC(=O)Nc1ccc2c(c1)N(C(=O)CCN1CCOCC1)c1ccccc1CC2	0	0	0
O=C1c2ccccc2C(=O)N1[C@H]1CCN(Cc2ccc(OCCO)cc2)C1	0	-	-
O=C1O[C@@H](c2ccccc2)[C@@H](c2ccccc2)N2[C@@H](c3ccc(OCCO)cc3)[C@]3(C(=O)Nc4ccc(C#CC5=CCCCC5)cc43)[C@@H](C(=O)N3CCN(c4ncccn4)CC3)[C@H]12	0	0	-
COc1ccc(CNc2nc3ccccc3n2C)c(O)c1	0	0	142
Cc1[nH]n(-c2ccccc2)c(=S)c1C=NC(C)Cc1ccccc1 (configuration not stated)	-	0	0
Cc1nc2nc[nH]n2c(=O)c1NS(=O)(=O)c1ccc(C2CCCCC2)cc1	0	0	0
SMILES	STK33 kin inh	ID4 binder	p53 PUMA act
COC(=O)C[C@H]1C(C)(C)C2(Cl)O[C@@]34CC2C(=O)[C@]1(C)C3CC[C@]1(C)C4=CC(=O)O[C@H]1c1ccoc1 (some centres not stated)	0	-	-
COC(=O)Nc1sc2c(c1C(=O)NCc1ccco1)CCC2	0	0	0
O=C(O)CCC(=O)Nc1ccc(-c2nc3ccc(C(=O)c4ccccc4)cc3[nH]2)cc1	0	+	0
COc1ccc(OC)c(-c2cc(C(=O)NC(C)c3ccc(OC)c(OC)c3)c3ccccc3n2)c1 (configuration not stated)	0	0	0
CNC[C@H]1Oc2ccc(NS(C)(=O)=O)cc2CC(=O)N([C@@H](C)CO)C[C@@H]1C	0	+	0
CC(=O)OCC/C(=C\CC1(O)C(C)CCC2C(C)(C)CCCC21C)COC(C)=O (configuration not stated)	0	0	0
COc1ccc(OC)c(CNCc2ccccc2OC)c1	0	0	0
CNC[C@H]1Oc2ccc(NC(=O)c3ccncc3)cc2C(=O)N([C@@H](C)CO)C[C@@H]1C	0	-	-
CCCn1cnc2cc(NCc3ccccn3)ccc21	0	0	78
Cc1ccccc1NC(=O)c1cccc(Cn2cc(C(F)(F)F)ccc2=O)c1	0	-	-
O=C(/C=C/c1ccccc1)c1ccc(O)cc1	27	-	-
C/C=C(/C)C(=O)O[C@H]1[C@H](OC(=O)/C(C)=C\C)[C@]2(CO)[C@H](O)C[C@]3(C)C(=CCC4[C@@]5(C)CC[C@H](OC6OC(C(=O)O)C(O)C(OC7OC(C)C(O)C(OC8OC(CO)C(O)C(O)C8O)C7O)C6O)C(C)(C)C5CC[C@]43C)[C@@H]2CC1(C)C (some centres not stated)	0	-	-
c1cc(-c2cnn3cc(-c4ccc(OCCN5CCCCC5)cc4)cnc23)ccn1	-	+	0
O=C1CC(CSc2ccc(Cl)cc2)=NN1c1nc2ccccc2s1	0	-	-
O=C1O[C@H](c2ccccc2)[C@H](c2ccccc2)N2[C@H]1[C@@H](C(=O)N1CCCCCCC1)[C@]1(C(=O)Nc3ccc(C#CC4(O)CCCCCC4)cc31)[C@H]2c1ccccc1OCCO	20.8	0	-
COC(=O)c1cc(OC)c(OC)cc1NC(=O)CCN1C(=O)c2ccccc2C1=O	0	0	0
O=C(COc1ccc(Cl)cc1Cl)Nc1ncccn1	0	0	0
CNC[C@H]1Oc2ccc(NC(=O)c3ccncc3)cc2C(=O)N([C@H](C)CO)C[C@@H]1C	-	+	0
C=CCN1C(=O)NC(C)(C)C1=O	0	-	-
CCOC(=O)c1c(NC(=O)CSc2ncn[nH]2)sc2c1CCCC2	0	0	0
O=C(Cn1c(COc2ccccc2)nc2ccccc21)N1CCOCC1	0	0	0
O=C(NCc1ccc(F)cc1)[C@H]1C[C@H]2C(=O)N[C@@H](Cc3ccccc3)C(=O)N2[C@H]1c1cccc(OCCO)c1	0	+	-
Cn1c(=O)c2c(nc(NCCO)n2CCc2ccccc2)n(C)c1=O	0	0	0
Cc1oc(S(=O)(=O)N2CCOCC2)cc1-c1nc(-c2ccc(C(C)(C)C)cc2)no1	-	0	0
O=C(O)c1ccc(CSc2n[nH]c(-c3ccco3)n2)cc1	0	+	0
SMILES	STK33 kin inh	ID4 binder	p53 PUMA act
CCCCc1c(-c2ccc(OC)cc2)[nH]c2nccnc12	0	0	-
O=c1[nH]c(=S)c2c(n1N1CCOCC1)CCC2	-	+	0
CCOc1ccccc1CNCc1ccccn1	0	0	0
O=C(COc1ccccc1Cl)Nc1ccc2oc(-c3ccc(F)cc3Cl)nc2c1	0	0	0
CCc1cccc(OCC(=O)Nc2cc([N+](=O)[O-])ccc2O)c1	0	0	74
CCc1nc(SCC(=O)Nc2cccc(Cl)c2)n[nH]1	0	0	0
Cn1ccc2cc3c(cc21)CCN3C(=O)Nc1cccnc1	-	0	69
O=C(c1ccc(F)cc1)C1CCN(CCn2c(=O)[nH]c3ccccc3c2=O)CC1	0	+	-
Cc1ccc(NC(=O)COc2ccc(Cl)c(C)c2)c([N+](=O)[O-])c1	0	0	59
O=C1O[C@H](c2ccccc2)[C@H](c2ccccc2)N2[C@H]1[C@@H](C(=O)N1CCCCCCC1)[C@]1(C(=O)Nc3ccc(C#CC4=CCCCC4)cc31)[C@H]2c1ccc(OCCO)cc1	22.2	-	-
CC(C)(C)c1ccc(S(=O)(=O)NCCC(=O)O)cc1	0	0	0
CC(=O)Nc1ccc(NC(=O)CSc2nnc(-c3ccc(N)cc3)n2C)cc1	0	0	0
Cc1[nH]c(=S)[nH]c(=O)c1Cc1ccc(C(=O)O)o1	0	+	0
O=C(/C=C/c1ccccc1)CC(=O)/C=C/c1ccccc1	0	-	0
COc1cc(CNC2CCCC2)ccc1OCC(N)=O	0	0	0
CN(C)CCCC[C@@H]1NC(=O)[C@H]2C[C@@H](C(=O)NCCCCCN)[C@@H](c3cccc(OCCO)c3)N2C1=O	0	-	-
Cc1ccc(Cl)cc1NC(=O)Cn1cnc2ccccc2c1=O	0	0	0
